# Hit rate of the full screen: of about 330,000 compounds, about 100 (0.03%) were called active. Roughly 1% stayed inconclusive and do not appear here. The sample as a whole holds a higher share of actives than the screen did. A number with no mark means an inactive call. Calls come from the whole dose curve; as a rule, active = well fitted inhibition curve with a large enough effect; inconclusive = small, poorly fitted or top-dose-only effect; inactive = flat fitted curve, though single readings scatter.
# Tested on: Chaperonin Mm-Cpn (Methanococcus maripaludis)
# Assay: Inhibitors of TCP-1 ring complex (TRiC) of Methanococcus maripaludis (MmCpn): qHTS; note: nearly all actives have a fitted effect of over 80% in size;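 for Potency: enzyme at 25 nM with ATP substrate at 10 µM during the reaction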
# Details: purified Mm-Cpn ATPase, ADP Transcreener TR-FRET; series mostly up to 76.9 µM; activity, negative = inhibition: at the top concentration
# Description: The eukaryotic chaperonin TRiC (for TCP-1 ring complex) is an essential and conserved chaperone required for the folding and activation of 10-15% of the proteins encoded by the human genome. […] The TRiC complex consist of two stacked 7-9 membered rings, each containing a central cavity. Substrates are folded within the cavity in an ATP-dependent manner. TRiC is a complex of eight different, essential proteins. As each of the genes encoding the eight subunits is essential for cell viability and no protocol has been developed to over-express this enzyme to high levels. That is why several groups studying the TRiC chaperonin have turned to the archaeal homolog of TRiC, Methanococcus maripaludis (Mm-CPN), and have used this enzyme as a model system for the study of the type II chaperonin family. Small molecule inhibitors of the Mm-CPN enzyme would be extremely useful to study the mechanism of chaperonin activity. Importantly, TRiC and Mm-CPN both require ATP hydrolysis for function. Furthermore, the ATP binding sites are highly conserved among these type II chaperonins. This provides us with an easy, well tested and straightforward assay to identify inhibitors of chaperonin activity. The Mm-CPN assay was developed in 1536-well plate format using the HTRF Transcreener ADP assay kit (Cisbio, Bedford, MA). This assay applied the time resolved fluorescence resonance energy transfer (TR-FRET) principle. ATP in the presence of Mm-CPN is converted to ADP + Pi. An antibody labeled with Eu3+-Cryptate specific and bound to ADP labeled with […] (d2) competes with the unlabeled ADP generated by Mm-CPN. The resulting TR-FRET signal is inversely proportional to the concentration of ADP in the sample. In this assay a reduction in TR-FRET signal is observed with ATP turnover. NIH Chemical Genomics Center [NCGC] NIH Molecular Libraries Probe Centers Network [MLPCN] MLPCN Grant: DA030554-01A1 Assay Submitter (PI): Judith Frydman, Stanford University
# Purified Mm-CPN was supplied by the laboratory of Dr. Judith Frydman. Protein samples were stored at -80C as single use aliquots. Protein was thawed in ambient temperature water bath and placed on ice once thawed. Buffer was prepared fresh day of screen. The buffer composition below was used to prepare the working solution of the Mm-CPN protein and ATP substrate. The buffer is comprised of 30 mM TRIS pH 7.4, 100mM KCl, 5mM MgCl2, and 1mM DTT. A final concentration of 25nM Mm-CPN and 10uM ATP per well were used in the screen. Instructions according to the manufacturer were followed for the ADP Transcreener kit. Used 1536 well Greiner white, medium binding (MB), solid bottom plates. Plates were read on the PerkinElmer EnVision plate reader using Excitation = 320 nm and Emission = […], 665 nm. Protocol- 1.Dispense 1.5ul per well of working [Mm-CPN] = 50nM (or 75 ng / well) 2.Spin plate at 1000 rpm for 30 seconds 3.23nl of compound transferred per well 4.Incubate at 37degC for 10 minutes 5.Dispense 1.5ul per well of working [ATP] = 20uM 6.Incubate at 37degC for 30 minutes 7.Dispense 3ul per well of Anti-ADP Cryptate / ADP-d2 mix (prepared as instructed by Cisbio) 8.Incubate at ambient for 30 minutes 9.Read using EnVision
# % is set by controls: 0 for no effect and ±100 for the full control effect; potency is the fitted concentration of half-maximal effect.
SMILES,"activity, negative = inhibition",Potency
c1ccc(-c2nnc3n2NC(c2ccc4c(c2)OCO4)S3)cc1 (stereo not given),1.41%,
Nc1ccn(C2CC(O)C(CO)O2)c(=O)n1 (stereo not given),1.62%,
Cc1cccc(N(Cc2ccccc2)C(=O)c2ccccc2F)c1,-2.75%,
CCc1ccc(Nc2n[n+](-c3ccccc3)c(-c3cccc(Cl)c3Cl)s2)cc1,,56.2 µM (active)
CCCOC1CCCN(Cc2cn(C)nc2-c2ccccc2F)C1 (stereo not given),-0.377%,
N#Cc1ccc(-c2nc3cc(C#N)c(C#N)cc3nc2-c2ccccc2)cc1C#N,0.293%,
O=C(NCc1ccccc1CN1CCCC1)C1CCN(S(=O)(=O)c2ccc(Cl)cc2)CC1,-0.604%,
O=C(CCC(=O)c1ccccc1)NCc1cccc(C(F)(F)F)c1,-0.0071%,
CN(CC(=O)NCCc1ccc(F)cc1)CC(=O)Nc1ccc(F)c(F)c1F,1.1%,
Cc1ccc(S(=O)(=O)Nc2ccc3c(c2)C(=O)N([C@H](C)CO)C[C@@H](C)[C@@H](CN(C)C(=O)Nc2cccc4ccccc24)O3)cc1,2.37%,
O=C1CC(=O)Nc2cc(S(=O)(=O)N3CCN(c4cccc(C(F)(F)F)c4)CC3)ccc2N1,3.32%,
NC(=O)CN1CCCC1c1ccc2c(c1)OCCO2 (stereo not given),0.0789%,
O=S(=O)(NC1CCN(S(=O)(=O)c2ccc3c(c2)OCCO3)CC1)c1c(F)cccc1F,0.533%,
CC(C)c1ccc(N2CCN(C(=O)c3ccccc3NC(=O)/C=C(\C(=O)O)c3ccccc3)CC2)cc1,1.56%,
COc1ccc(F)cc1C(=O)COC(=O)c1n[nH]c(=O)c2ccccc12,-0.0952%,
O.O.O.O=S(=O)([O-])OC[C@H]1O[C@@H](O[C@]2(COS(=O)(=O)[O-])O[C@H](OS(=O)(=O)[O-])[C@@H](OS(=O)(=O)[O-])[C@@H]2OS(=O)(=O)[O-])[C@H](OS(=O)(=O)[O-])[C@@H](OS(=O)(=O)[O-])[C@@H]1OS(=O)(=O)[O-].[Al],0.62%,
O=c1[nH]c(CSc2ccccc2)nc2c1oc1ccccc12,1.87%,
COc1ccccc1NC(=O)c1cc(N2C(=O)C3C4CCC(C4)C3C2=O)ccc1Cl (stereo not given),1.31%,
CC(C)CCN1CCN(Cc2ccc(C(F)(F)F)cc2)CC1CCO (stereo not given),0.684%,
Cc1nc(NC2=NC(C(=O)Nc3ccc(Cl)cc3)CC(=O)N2)nc2ccccc12 (stereo not given),0.566%,
CCN(CC)CCN1C(=O)C(=O)/C(=C(/O)c2cnn(-c3ccccc3)c2C)C1c1cccs1 (stereo not given),-1.3%,
CC1CCN(c2ccc(C(=O)NCc3ccc4c(c3)OCO4)cc2[N+](=O)[O-])CC1,0.158%,
C=CCN1C(=O)c2ccc(C(=O)N3CCC(C(=O)OCC)CC3)cc2C1=O,-0.43%,
NC(=O)c1cc(-c2cccnc2)nc2ccc(Br)cc12,-1.29%,
Cc1ccc(-n2nc(C)c(C(=O)O)c2-n2cccc2)cc1,2.77%,

SMILES,"activity, negative = inhibition",Potency
COc1ccc(O)c(/C=N/N=C/c2cccc([N+](=O)[O-])c2)c1,1.75%,
O=C(Nc1cccnc1)c1noc2c1CCCCC2,-0.428%,
Cc1ccc(NC2=C(Cl)C(=O)OC2OC(=O)c2ccccc2C)cc1 (stereo not given),-12.6%,
O=S1(=O)C=C(SCCN2CCCC2)c2ccccc21,0.155%,
CCCNCc1cc(OCC)c(OCC(=O)Nc2ccccc2)cc1Br,-4.4%,
CC(C)(C)c1ccc(S(=O)(=O)N2CCN(C(=O)c3ccc4c(c3)C(=O)N(Cc3ccncc3)C4=O)CC2)cc1,-0.64%,
O=C(Nc1cccc(C(=O)NC2CC2)c1)c1ccc(F)c(S(=O)(=O)N2CCOCC2)c1,1.05%,
CC(=O)c1nn(-c2cccc(C(F)(F)F)c2)c(=O)[nH]c1=O,-0.223%,
Cc1ccc2nc(SCc3nnc(-c4ccccc4[N+](=O)[O-])o3)c(C#N)cc2c1,0.0284%,
COc1ccc(-c2[nH]ncc2CN(Cc2nccn2C)C(C)C)cc1F,-2.61%,
Cc1ccccc1NC(=O)CCNS(=O)(=O)c1ccc2[nH]c(=O)oc2c1,-1.52%,
O=C(CCNC(=O)c1ccc([N+](=O)[O-])cc1)NC1CCCCC1,-2.91%,
O=S(=O)(c1ccc(-c2ccccc2)cc1)N1CCCC1,-3.69%,
OCCNc1nc2ccccc2n1-c1ncnc2sc3c(c12)CCC3,0.0901%,
CCOC(=O)c1c(N)c(C#N)nn1-c1ccccc1C(=O)OC,-12.9%,
CCCCOP(=O)(c1ccc(N(C)C)cc1)C(O)c1cc(OC)ccc1OC (stereo not given),2.81%,
CC(C)c1nc2oc3c(N4CCN(C)CC4)ncnc3c2c2c1CCC2,-8.03%,
Cc1nc(COc2cccc(Cl)c2)sc1C(=O)/C=C/N(C)C,-24.3%,
CCN(CC(=O)Nc1cc(Cl)ccc1C)C(=O)CSCc1ccccc1,1.09%,
CCOC(=O)NC(=O)C(=CNc1cccc(OC)c1)C(=O)NC(=O)OCC,-0.345%,
COc1ccc([C@H]2CC(=O)C=C(/C=C/c3ccc(Cl)cc3)C2)cc1,-0.334%,
Cc1ccc(-n2nc3c(=O)n(C(C)C(=O)NCc4ccc5c(c4)OCO5)nc(C)c3c2C)cc1 (stereo not given),-0.0835%,
Cc1ccc(C)c(CSc2nc(-c3ccco3)nc3c2c(=O)n(C)c(=O)n3C)c1,2.6%,
O=C(CSc1nnc(-c2ccncc2)o1)Nc1cccc(Cl)c1,2.25%,
Cn1c(=O)c([N+](=O)[O-])c(Oc2ccccc2)c2ccccc21,-2.22%,

# From PubChem BioAssay AID504842 (National Center for Advancing Translational Sciences (NCATS), 2011)
